# The campaign covered roughly 150,000 compounds. About 540 (0.36%) showed an effect of 50% or more. The list comes from a sample in which strong results are over-represented; it also holds similar structures and randomly drawn compounds.
# Tested on: Plasmodium falciparum
# Assay: Primary screen in NF54 nanoGlo assay, in single point, at 2uM, 72h; a lower Z score goes with more inhibition
# Assay type: functional, Erythrocyte
# Settings: timepoint 72 hour
Structure (SMILES),% Inhibition [%],Z score
O=C(NC1CCCC1)[C@@H](c1ccccc1)N1CCS(=O)(=O)CC1,7,-0.84
CCc1nn(C)c(OC)c1CNC(=O)N[C@@H]1Cc2ccccc2[C@H]1O,-13,1.27
COc1ccc(S(=O)(=O)N2CCC(c3cc(N)on3)CC2)cc1Cl,57,-3.68
COc1ccc(Nc2nnc(-c3ccc(NC(=O)C(=O)NCCCn4ccnc4)cc3)s2)cc1,66,-7.06
O[C@@H](Cc1ccc2ccccc2n1)c1ccccc1,33,0.78
Cc1nc(CNC(=O)c2nc3ccccc3[nH]c2=O)cs1,5,-0.75
Cc1ccc(C(N)=O)c(NCC2(N3CCN(C)CC3)CCCC2)n1,-17,1.6
Cc1cc(C)nc(-c2cccc(C(=O)NC[C@H]3CCOC3)c2)n1,-2,0.19
Cc1n[nH]c(C)c1S(=O)(=O)Nc1cccc2cccnc12,-2,0.25
O=C(N/C(=N\c1ccc(F)cc1)N1CCN(Cc2cccc(F)c2)CC1)c1ccccc1,2,-0.32
Cc1ccc(C(=O)C[n+]2cc(-c3ccc(Br)cc3)n(C)c2N)cc1,38,2.56
CC(=O)c1ccc(S(=O)(=O)NC2(C(F)(F)F)CCOCC2)cc1,-12,1.89
Cn1c(C(=O)N2CC[C@H](N)C2)ccc1-c1ccccc1Br,0,0.05
Cc1ccc([N+]2=C3CCCCCN3C[C@]2(O)c2ccc(OC(F)F)cc2)cc1,-12,1.97
O=C(Cc1cccs1)N1CCC2(CCC(=O)N(CCc3cccnc3)C2)CC1,5,-1.07
c1c[nH]c(-c2nc(C3CCOCC3)n[nH]2)c1,-6,1.12
CCOC[C@H]1CCN(C(=O)C2(O)CN(C(=O)OC(C)(C)C)C2)C1,-4,0.81
Cc1ccc(S(=O)(=O)Nc2c(S(=O)(=O)c3ccccc3)c3nc4ccccc4nc3n2CCc2ccccc2)cc1,86,-14.39
C[C@H]1CCN(C(=O)c2cccc3c2CCCN3)[C@@H](C)C1,12,-1.41
CCN1C[C@H](Nc2ncnc3sc(C)cc23)[C@@H](OC)C1,-9,1.14
CC1=C[C@@H](c2ccc(Cl)cc2)n2nc(NC(=O)c3ccccc3)nc2N1,-6,1.14

Structure (SMILES),% Inhibition [%],Z score
CC(C)N(CC(=O)Nc1nccs1)Cc1ccccn1,65,-10.08
CCOc1cccc2c1OC[C@@H](C(=O)N1CCCS1(=O)=O)C2,-7,1.2
O=C(NC1CC1C1CCCCC1)N1CCCN(C2CCOCC2)CC1 (stereo not drawn),-16,1.42
CCCN(CCC)C[C@H](O)COc1c(Cl)cccc1Cl,-6,0.67
COc1ccc(-c2nccn3cc(C(=O)N4CCCCCC4)nc23)cc1,51,0.03
COc1ccccc1-c1cc2nc(C)cc(N3CCN(CCO)CC3)n2n1,-14,1.98
Nc1nnnn1CC(=O)N[C@H]1CC(=O)Nc2ccccc21,10,-1.71
CCN(CC)C(=O)c1cnc2snc(C)c2c1N1CCC(C(=O)Nc2c(C)cc(C)cc2C)CC1,54,-10.3
COCC(O)CN1CCCC(C(C)C)CC1 (stereo not drawn),-5,0.7
c1ccc(-c2nc(C[n+]3ccc4c(c3)CCCC4)cs2)cc1,63,-6.15
CCOc1cc(CNCCCn2ccnc2)ccc1OCc1ccccc1,46,-2.57
Cc1cc(N2CCOC[C@@H](O)C2)nc(Nc2cccc(O)c2)n1,-4,0.39
CCn1nccc1C=C(C)c1ncccn1,1,-0.23
COC[C@H]1CCCCN1C(=O)c1ccnc(C2CCCC2)n1,7,-1.03
Cc1ncc2ncccc2c1Br,-4,0.8
OCc1cc(CO)c(O)c(CCc2ccccc2)n1,-7,1.32
Cc1cccc(NCc2ccc(N3N=C(c4ccccc4)C[C@H]3c3ccccc3)cc2)c1,-1,0.11
CNC(=O)[C@@H]1CCCN1C(=O)CNC(=O)c1cccc2c1OCC2,-5,0.71
Cn1cccc1-c1nc2cc(N)ccc2[nH]1,-3,0.34
CS(=O)(=O)N1CCN(S(=O)(=O)N2CCN(c3ccccc3Cl)CC2)CC1,5,-0.74
O=c1[nH]c(=O)n(CCS(=O)(=O)c2ccccc2)cc1Cl,-11,1.09

Structure (SMILES),% Inhibition [%],Z score
CN1CCCC[C@@H]1CNC(=O)c1ccc2nc(-c3ccc(F)cc3)cn2c1,-5,0.91
Oc1ccc2ncccc2c1[C@@H](Nc1ccccn1)c1cccc(Cl)c1,34,-3.9
CCN(CC(=O)N1CCCNC(=O)[C@@H]1C)c1ccccc1,-10,1.27
Cc1c(C)n(C[C@@H](O)Cn2ccnc2C)c2c(Cl)cccc12,-5,0.7
CCc1cccc(NC(=O)Cc2nc(-c3cccnc3)n[nH]2)c1,-13,2.1
COc1ccc(C2=C[C@@H](c3ccc(F)cc3)n3ncc(C(=O)Nc4ccc(C)cc4)c3N2)cc1,2,-0.16
COc1cc(C(=O)NCC2(C)CCCCCC2)on1,-5,0.52
Cc1cc(C(=O)NCc2ccncc2)c(=O)n(C)c1C,-11,1.52
CNc1nc(N2CCOCC2)nc2ccccc12,2,-0.34
C[C@@H](C1CC1)N(C1CC1)S(=O)(=O)c1ccc(F)cc1F,84,-10.78
CS(=O)(=O)N1CCC(Nc2ncnc3cc(Cl)ccc23)CC1,18,-2.07
CCn1c(-c2cc(NC(=O)c3cc(C)cc(C)c3)[nH]n2)cc2ccc(OC)cc21,17,-1.96
Cc1cccc(-n2c(=O)[nH]c3nc(NCCN(C)C)ncc3c2=O)c1C,50,-0.77
O=C(c1cc(-c2ccco2)n[nH]1)N1CCC(Oc2ccccn2)CC1,-4,0.71
COc1c(C)cc(C(=O)[C@H]2CCCN(c3cc(N)ncn3)C2)cc1C,78,-15.48
CCCN(CCc1cccs1)C(=O)CCc1cscn1,-14,1.18
O=C(Cn1ncn2nccc2c1=O)Nc1cc(Cl)cc(Cl)c1,-3,0.43
Cc1ccc(-n2cc(NC(=O)c3cc(C)no3)cn2)c(C)c1,-5,0.56
COc1ccc(C(=O)N2CCN(C(=O)c3cccnc3)[C@@H](C(=O)N[C@H]3CCCNC3=O)C2)cc1,-7,1.08
c1ccc2c(C(c3c[nH]c4ccccc34)c3c[nH]c4ccccc34)c[nH]c2c1,-27,3.19
Cc1nn(-c2nc3ccccc3[nH]2)c(O)c1CCC(C)C,95,-12.21

Structure (SMILES),% Inhibition [%],Z score
Cc1nn(C)c2nc3c(c(N)c12)C(=O)C[C@@H](c1ccccc1)C3,-14,1.9
CC(C)C(=O)N(Cc1ccc(-c2ccc(Cl)cc2)o1)[C@H]1CCS(=O)(=O)C1,1,-0.15
O=C(COc1ccc(Br)cc1)N1CCN(S(=O)(=O)c2ccc3ccccc3c2)CC1,-3,0.36
Nc1cc(-c2cc(O)cc(CC[C@H]3CCCCN3)c2)ccn1,9,-1.53
NC(=O)C[C@H]1CCN(c2nc(-c3ccccn3)nc3c2CCC3)C1,-8,1.56
O=C(NC1CC1c1ccc(F)cc1)N1CCN(c2ccccc2O)CC1 (stereo not drawn),-7,1.5
CN(c1ccc2c(c1)CCO2)S(C)(=O)=O,13,-1.53
CCOC(=O)C1CCCN(C2CCN(C(=O)CCC3(Cc4ccc(C)cc4)CCC(=O)N3)CC2)C1 (stereo not drawn),-5,0.68
CN1CCC(N2CCC(CN(Cc3ccncc3)C3CCOCC3)CC2)CC1,0,0
CC1CCCC(C)N1S(=O)(=O)c1ccc(NC(=O)CCC(=O)c2ccc3c(c2)OCCO3)cc1 (stereo not drawn),-4,0.64
Cn1cccc1CN[C@H]1CCOc2ccc(F)cc21,-10,1.36
O=C1c2ccc(O)cc2C(=O)N1c1ccc(N(c2ccccc2)c2ccc(N3C(=O)c4ccc(O)cc4C3=O)cc2)cc1,8,-1.03
CCc1nnc([C@@H]2CCCN2C(=O)NCc2ccc(F)cc2)[nH]1,-5,0.68
COc1cc2ncc3c(-c4ccc(C)c(C)c4)n[nH]c3c2cc1OC,51,-4.04
CCn1cncc1CNC1CCN(c2ccc3c(c2)CCC3)CC1,-14,1.42
Cc1cc(N2C[C@H]3CC[C@@H](C2)[C@H]3N(C)C)nc(Nc2cccc(O)c2)n1,77,-8.01
O=S(=O)(c1cccs1)N1CC[C@H](n2ccnn2)C1,-9,1.54
CCN1CCC(N(C)C(=O)Cc2csc(-c3cccnc3)n2)CC1,61,0.93
C[C@H]1CCN(c2nc(-c3ccccn3)nc3c2CCC3)C1,90,-12.13
COCCNc1c(-c2ccccc2)nc2sc(C(=O)NCc3cccnc3)c(C)n12,-31,3.13
CC(C)n1ccnc1[C@H]1CCCN(C(=O)c2cnc3c(c2)CCCC3)C1,3,-0.26

# Source: ChEMBL document CHEMBL4888484, “Replenishing the malaria drug discovery pipeline: Screening and hit evaluation of the MMV Hit Generation Library 1 (HGL1) against asexual blood stage Plasmodium falciparum ,using a nano luciferase reporter read-out” (2022)
